Many of the other results were omitted from the sample, so the strongest signals are more common in it than they were.
What was measured:
Assay in all cases: glycan array binding signal (z-score within array); higher = stronger binding
Details in all cases: glycan notation: IUPAC condensed, linker removed
[1] = tested on: GlcNAc(a1-3)Gal(b1-4)GlcNAc
Summary of the method: (§1)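 Glycan array data were curated from 3228 arrays in the Consortium for Functional Glycomics database and kept only where the protein sequence was available. Glycan names were converted to IUPAC-condensed notation, and columns mapping to the same glycan were averaged. The binding signal is a within-array Z-score, averaged across arrays of the same protein sequence at different concentrations or buffers and across linkers. Negative Z-scores can be read as non-binding.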

[2] = tested on: GlcNAc(a1-4)Gal(b1-4)GlcNAc(b1-3)Gal(b1-4)GlcNAc
Summary of the method: as §1

[3] = tested on: GlcNAc(a1-4)Gal(b1-4)GlcNAc(b1-3)Gal(b1-4)[Fuc(a1-3)]GlcNAc(b1-3)Gal(b1-4)[Fuc(a1-3)]GlcNAc
Summary of the method: as §1

[4] = tested on: GlcNAc(b1-2)Man(a1-3)[GlcNAc(b1-2)Man(a1-6)]Man(b1-4)GlcNAc(b1-4)[Fuc(a1-6)]GlcNAc
Summary of the method: as §1

[5] = tested on: GlcNAc(b1-2)[GlcNAc(b1-4)]Man(a1-3)[GlcNAc(b1-2)Man(a1-6)]Man(b1-4)GlcNAc(b1-4)GlcNAc
Summary of the method: as §1

[6] = tested on: GlcA(b1-3)Gal
Summary of the method: as §1

[7] = tested on: GlcA3S(b1-3)Gal(b1-4)GlcNAc(b1-2)Man
Summary of the method: as §1

[8] = tested on: GlcNAc(b1-2)Man(a1-3)[GlcNAc(b1-2)Man(a1-6)]Man(b1-4)GlcNAc(b1-4)GlcNAc
Summary of the method: as §1

[9] = tested on: GalNAc4S6S(b1-4)GlcNAc
Summary of the method: as §1

[10] = tested on: GlcNAc(b1-2)Man(a1-3)[GlcNAc(b1-4)][GlcNAc(b1-2)Man(a1-6)]Man(b1-4)GlcNAc(b1-4)[Fuc(a1-6)]GlcNAc
Summary of the method: as §1

[11] = tested on: GlcNAc(b1-2)[GlcNAc(b1-4)]Man(a1-3)[GlcNAc(b1-4)][GlcNAc(b1-2)[GlcNAc(b1-6)]Man(a1-6)]Man(b1-4)GlcNAc(b1-4)GlcNAc
Summary of the method: as §1

[12] = tested on: Glc(a1-4)Glc
Summary of the method: as §1

[13] = tested on: GlcNAc(b1-2)Gal(b1-3)GalNAc
Summary of the method: as §1

[14] = tested on: GlcNAc(a1-4)Gal(b1-4)GalNAc
Summary of the method: as §1

[15] = tested on: GalNAc3S(b1-4)GlcNAc
Summary of the method: as §1

[16] = tested on: Glc(a1-4)Glc(a1-4)Glc(a1-4)Glc
Summary of the method: as §1

[17] = tested on: Glc(a1-6)Glc(a1-6)Glc
Summary of the method: as §1

[18] = tested on: Glc(b1-4)Glc
Summary of the method: as §1

[19] = tested on: Glc(b1-6)Glc
Summary of the method: as §1

[20] = tested on: GlcA(b1-3)GlcNAc
Summary of the method: as §1

Substance: BambL (Burhholderia ambifaria), Q0B4G1
- glycan array binding signal (z-score) [1]: -0.316
- glycan array binding signal (z-score) [2]: -0.278
- glycan array binding signal (z-score) [3]: 0.185
- glycan array binding signal (z-score) [4]: 0.071
- glycan array binding signal (z-score) [5]: -0.291

Substance: GspB (Streptococcus gordonii), Q939N5
- glycan array binding signal (z-score) [6]: -0.677
- glycan array binding signal (z-score) [1]: 2.63

Substance: Wza (Escherichia coli), P0A930
- glycan array binding signal (z-score) [3]: 3.13

Substance: AgI/IIC123-GFP (Streptococcus mutans)
- glycan array binding signal (z-score) [7]: 3.12
- glycan array binding signal (z-score) [8]: -0.346

Substance: LcI (Legionella pneumophila)
- glycan array binding signal (z-score) [9]: -0.709
- glycan array binding signal (z-score) [10]: -0.447
- glycan array binding signal (z-score) [11]: -0.477

Substance: SiiE (Salmonella typhimurium), A0A0H3NVH0
- glycan array binding signal (z-score) [12]: -0.099
- glycan array binding signal (z-score) [13]: 0.158
- glycan array binding signal (z-score) [11]: -1.05

Substance: Epa22
- glycan array binding signal (z-score) [14]: -0.638
- glycan array binding signal (z-score) [4]: -0.14

Substance: AgI/II Vhelical-GFP (Streptococcus mutans)
- glycan array binding signal (z-score) [15]: -0.11
- glycan array binding signal (z-score) [16]: -0.13
- glycan array binding signal (z-score) [17]: -0.269
- glycan array binding signal (z-score) [2]: 1.06
- glycan array binding signal (z-score) [5]: -0.187

Substance: SpGH101 (Streptococcus pneumoniae), Q8DR60
- glycan array binding signal (z-score) [17]: -0.103
- glycan array binding signal (z-score) [18]: -0.147
- glycan array binding signal (z-score) [19]: -0.186
- glycan array binding signal (z-score) [6]: -0.183
- glycan array binding signal (z-score) [20]: 3.66

Reference: the supplement of paper PMC8728848
